Activity calls are given as the source filed them. The calls were made as follows: active = hit-call score of the fitted dose curve at least 0.9, where 1 is the maximum; inactive = score below 0.9.
Assays:
Conditions in all cases: mRNA level, 48 h; actives raise or lower the signal
[1] = read-out: CFLAR gene, CFLAR (gene 8837); experiment: LTEA_HepaRG_CFLAR: Life Technologies and Expression Analysis (LTEA) Assay for CFLAR gene using HepaRG (AID 2283455)
Procedure, shortened: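 Differentiated HepaRG cells in serum-free induction medium were exposed 48 h in duplicate to eight half-log concentrations up to 100 uM in 0.5% DMSO; mRNA measured by TaqMan qRT-PCR, normalized to ACTB, GAPDH, POLR2A; bidirectional fitting versus DMSO.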

[2] = read-out: Forkhead box O1 (FOXO1), FOXO1 (gene 2308); experiment: LTEA_HepaRG_FOXO1: Life Technologies and Expression Analysis (LTEA) Assay for Forkhead box O1 (FOXO1) using HepaRG (AID 2283456)
Procedure, shortened: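 Differentiated HepaRG cells, in serum-free induction medium with 0.5% DMSO, exposed 48 h in duplicate to 8-point half-log series from 100 uM. FOXO1 mRNA measured by TaqMan qRT-PCR, normalized to ACTB, GAPDH, POLR2A; bidirectional fit versus DMSO.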

[3] = read-out: growth arrest and DNA damage 45 (GADD45A), GADD45A (gene 1647); experiment: LTEA_HepaRG_GADD45A: Life Technologies and Expression Analysis (LTEA) Assay for growth arrest and DNA damage 45 (GADD45A) using HepaRG (AID 2283458)
Procedure, shortened: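 Human HepaRG liver cells are treated in duplicate for 48 h with chemicals in 0.5% DMSO, highest concentration 100 uM. Expression is read by qRT-PCR and analyzed in both directions against vehicle.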

[4] = read-out: Forkhead box O3 (FOXO3), FOXO3 (gene 2309); experiment: LTEA_HepaRG_FOXO3: Life Technologies and Expression Analysis (LTEA) Assay for Forkhead box O3 (FOXO3) using HepaRG (AID 2283459)
Procedure, shortened: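 Differentiated human HepaRG cells, 48 h post-plating, exposed in duplicate for 48 h in serum-free induction medium; 8-point half-log series from 100 uM in 0.5% DMSO. FOXO3 mRNA by TaqMan qRT-PCR, normalized to ACTB/GAPDH/POLR2A; bidirectional fit versus DMSO.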

[5] = read-out: ABC Transporter (ABCB1), ABCB1 (gene 5243); experiment: LTEA_HepaRG_ABCB1: Life Technologies and Expression Analysis (LTEA) Assay for ABC Transporter (ABCB1) using HepaRG (AID 2283460)
Procedure, shortened: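 HepaRG cells exposed in duplicate for 48 h in serum-free induction medium to eight half-log concentrations up to 100 uM in 0.5% DMSO. ABCB1 mRNA quantified by qRT-PCR, normalised to ACTB, GAPDH and POLR2A; fitted bidirectionally versus DMSO.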

[6] = read-out: growth arrest and DNA damage 45 (GADD45B), GADD45B (gene 4616); experiment: LTEA_HepaRG_GADD45B: Life Technologies and Expression Analysis (LTEA) Assay for growth arrest and DNA damage 45 (GADD45B) using HepaRG (AID 2283461)
Procedure, shortened: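 HepaRG, ~100,000 cells/well, 48 h plating; serum-free induction medium; cpd 100 uM top, half-log x8, 0.5% DMSO, duplicate, 48 h; lysis in RLT, RNA isolation, qRT-PCR; norm ACTB/GAPDH/POLR2A; bidirectional fit vs DMSO.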

[7] = read-out: ABC Transporter (ABCC3), ABCC3 (gene 8714); experiment: LTEA_HepaRG_ABCC3: Life Technologies and Expression Analysis (LTEA) Assay for ABC Transporter (ABCC3) using HepaRG (AID 2283462)
Procedure, shortened: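 Human HepaRG, 48 h dosing, 8-pt half-log series from 100 uM, 0.5% DMSO vehicle, duplicates. ABCC3 mRNA by TaqMan qRT-PCR, housekeeping-normalized; bidirectional curve fit vs DMSO.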

[8] = read-out: ABC Transporter (ABCB11), ABCB11 (gene 8647); experiment: LTEA_HepaRG_ABCB11: Life Technologies and Expression Analysis (LTEA) Assay for ABC Transporter (ABCB11) using HepaRG (AID 2283463)
Procedure, shortened: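 Differentiated human HepaRG cells in serum-free induction medium, dosed in duplicate for 48 h. Eight-point half-log series from 100 uM in 0.5% DMSO; ABCB11 mRNA by qRT-PCR, normalized to ACTB, GAPDH, POLR2A, fitted bidirectionally versus DMSO.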

[9] = read-out: ABC Transporter (ABCC2), ABCC2 (gene 1244); experiment: LTEA_HepaRG_ABCC2: Life Technologies and Expression Analysis (LTEA) Assay for ABC Transporter (ABCC2) using HepaRG (AID 2283464)
Procedure, shortened: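 HepaRG, 48 h post-plating; serum-free induction medium; cpd 8-pt, 100 uM top, half-log, 0.5% DMSO, duplicate, 48 h. Readout: ABCC2 mRNA by qRT-PCR, norm. ACTB/GAPDH/POLR2A. Bidirectional fit vs DMSO baseline.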

[10] = read-out: Broad substrate specificity ATP-binding cassette transporter ABCG2 (Homo sapiens) (UniProt Q9UNQ0); experiment: LTEA_HepaRG_ABCG2: Life Technologies and Expression Analysis (LTEA) Assay for ABC Transporter (ABCG2) using HepaRG (AID 2283465)
Procedure, shortened: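 Differentiated HepaRG cells were exposed for 48 h in serum-free induction medium to 8 half-log concentrations, top 100 uM, in 0.5% DMSO. ABCG2 mRNA was measured by qRT-PCR, normalized to ACTB, GAPDH and POLR2A, with bidirectional fitting versus DMSO.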

[11] = read-out: ATP-citrate lyase (ACLY), ACLY (gene 47); experiment: LTEA_HepaRG_ACLY: Life Technologies and Expression Analysis (LTEA) Assay for ATP-citrate lyase (ACLY) using HepaRG (AID 2283466)
Procedure, shortened: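 Differentiated HepaRG cells exposed 48 h in serum-free induction medium to eight half-log concentrations up to 100 uM in 0.5% DMSO, duplicates. Transcript measured by Fluidigm TaqMan qRT-PCR, normalized to ACTB, GAPDH, POLR2A; bidirectional fit versus DMSO.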

[12] = read-out: Peroxisomal acyl-coenzyme A oxidase 1 (ACOX1) gene, ACOX1 (gene 51); experiment: LTEA_HepaRG_ACOX1: Life Technologies and Expression Analysis (LTEA) Assay for Peroxisomal acyl-coenzyme A oxidase 1 (ACOX1) gene using HepaRG (AID 2283467)
Procedure, shortened: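 HepaRG cells, plated 48 h then switched to serum-free induction medium, were exposed in duplicate for 48 h to 8-point half-log concentrations up to 100 uM in 0.5% DMSO. ACOX1 mRNA was measured by qRT-PCR, normalized to ACTB/GAPDH/POLR2A, and fitted bidirectionally versus DMSO.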

[13] = read-out: Alkaline Phosphatase, Placental (ALPP) gene, ALPP (gene 250); experiment: LTEA_HepaRG_ALPP: Life Technologies and Expression Analysis (LTEA) Assay for Alkaline Phosphatase, Placental (ALPP) gene using HepaRG (AID 2283468)
Procedure, shortened: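 HepaRG, 48 h plating then 48 h dosing, serum-free induction medium, 0.5% DMSO. 8 conc, half-log, max 100 uM, duplicates. Endpoint: ALPP transcript by qRT-PCR, housekeeping-normalized; gain or loss fitted vs DMSO.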

[14] = read-out: Bcl-2 (BAD) gene, BAD (gene 572); experiment: LTEA_HepaRG_BAD: Life Technologies and Expression Analysis (LTEA) Assay for Bcl-2 (BAD) gene using HepaRG (AID 2283469)
Procedure, shortened: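 Differentiated HepaRG cells were exposed in duplicate in 0.5% DMSO for 48 h to eight-point half-log concentrations up to 100 uM. BAD mRNA was measured by Fluidigm TaqMan qRT-PCR, normalized to ACTB, GAPDH and POLR2A, and fitted bidirectionally against DMSO.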

[15] = read-out: Bcl-2 (BAX) gene, BAX (gene 581); experiment: LTEA_HepaRG_BAX: Life Technologies and Expression Analysis (LTEA) Assay for Bcl-2 (BAX) gene using HepaRG (AID 2283470)
Procedure, shortened: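 Concentration-response endpoint fitted in both directions relative to 0.5% DMSO vehicle. Human HepaRG cultures receive test chemicals for 48 h at up to 100 uM; BAX mRNA is quantified by qRT-PCR against housekeeping genes.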

[16] = read-out: adenosine kinase (ADK) gene, ADK (gene 132); experiment: LTEA_HepaRG_ADK: Life Technologies and Expression Analysis (LTEA) Assay for adenosine kinase (ADK) gene using HepaRG (AID 2283471)
Procedure, shortened: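 Differentiated HepaRG cells dosed 48 h in serum-free induction medium, 0.5% DMSO vehicle, eight half-log concentrations from 100 uM, in duplicate. ADK mRNA by TaqMan qRT-PCR normalised to ACTB, GAPDH, POLR2A; bidirectional fit versus DMSO.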

[17] = read-out: Alpha-fetoprotein (AFP) gene, AFP (gene 174); experiment: LTEA_HepaRG_AFP: Life Technologies and Expression Analysis (LTEA) Assay for Alpha-fetoprotein (AFP) gene using HepaRG (AID 2283472)
Procedure, shortened: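 After a 48 h plating period, cells are moved to serum-free induction medium and dosed in duplicate (100 uM maximum, half-log dilutions, 0.5% DMSO) for another 48 h. Total RNA goes to TaqMan qRT-PCR; AFP signal is housekeeping-normalized.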

BCL2L11 (gene 10018) = experiment: LTEA_HepaRG_BCL2L11: Life Technologies and Expression Analysis (LTEA) Assay for Bcl-2 (BCL2L11) gene using HepaRG (AID 2283473)
Procedure, shortened: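 Read-out is BCL2L11 transcript level by qRT-PCR, normalized to three housekeeping genes and fitted bidirectionally against 0.5% DMSO vehicle. HepaRG cells received chemicals for 48 h in serum-free induction medium, 100 uM down in half-log dilutions.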

Measured: outcome

Broad substrate specificity ATP-binding cassette transporter ABCG2 (Homo sapiens), sequence (Q9UNQ0 whole entry, looked up): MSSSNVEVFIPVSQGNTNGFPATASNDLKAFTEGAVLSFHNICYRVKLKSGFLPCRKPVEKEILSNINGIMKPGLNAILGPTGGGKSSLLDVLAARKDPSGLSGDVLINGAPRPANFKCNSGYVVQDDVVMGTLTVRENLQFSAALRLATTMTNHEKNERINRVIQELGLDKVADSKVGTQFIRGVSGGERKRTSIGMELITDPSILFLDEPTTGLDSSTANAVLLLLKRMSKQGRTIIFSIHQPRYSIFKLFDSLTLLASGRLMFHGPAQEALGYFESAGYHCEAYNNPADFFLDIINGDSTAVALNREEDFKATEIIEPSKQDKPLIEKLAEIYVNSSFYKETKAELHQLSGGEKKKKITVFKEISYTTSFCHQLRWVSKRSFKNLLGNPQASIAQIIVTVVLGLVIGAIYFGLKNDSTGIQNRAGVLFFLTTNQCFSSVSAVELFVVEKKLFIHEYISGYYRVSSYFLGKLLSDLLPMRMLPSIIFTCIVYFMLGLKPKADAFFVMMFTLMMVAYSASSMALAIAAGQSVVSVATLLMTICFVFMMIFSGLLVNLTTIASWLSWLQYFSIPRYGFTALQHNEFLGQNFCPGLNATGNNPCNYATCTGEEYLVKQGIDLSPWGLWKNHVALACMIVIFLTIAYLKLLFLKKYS

c1cc[n+]2c(c1)-c1cccc[n+]1CC2
inactive: all assays above

From PubChem BioAssay (EPA / NIEHS)
